Most compounds without a hit are left out; they make up all but 0.98% or so of the library.
RTF Ca sens inh: cardiac RTF calcium desensitization | P19429+P45379 | IANBD-labeled cardiac RTF, Ca2+ fluorescence | inhibition, % at 7.15 µM | hit rate 0.12% among 340,000 | AID 493244;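 active = inhibition above the mean inhibition of all tested compounds plus 3 SD, cut at about 17% in these data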;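 note: assay run at fixed EC70 calcium of 1.6 mM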
C-LANA FP: KSHV C-LANA DNA binding inhibition; MBP-C-LANA/FAM-LBS DNA binding, fluorescence polarization; inhibition, % at 9 µM; hit rate 0.078% among 340,000; AID 504423;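 active = highest replicate inhibition at or above 60% at 9 µM, even if other replicates fall short; inactive = all replicates below 60% inhibition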;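 note: 0% = neutral control wells and 100% = 4 µM acridine orange control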
RTF Ca sens act: increases calcium sensitivity of human cardiac regulated thin filaments. hit rate 0.24% among 340,000. P19429+P45379. IANBD-labeled TnC RTF fluorescence at EC20 calcium; 0% EC20 calcium, 100% full calcium. AID 493008. activation, % at 7.2 µM;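 active = activation above the mean over all tested compounds plus 3 SD, cut at about 30% in these data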;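 note: rise in fluorescence read as greater calcium sensitivity of cardiac thin filaments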
EBV gp42 block: EBV gp42 inhibition; Fluorescence polarization binding assay, mP read-out; Q1HVG2; inhibition, % (tested at 21.74 µM); hit rate 0.42% among 220,000; in the data active = inhibition above about 50%
Keap1-Nrf2 PPI: inhibitors of human Keap1-Nrf2 protein-protein interaction; Q14145; Keap1 Kelch-Nrf2 peptide fluorescence polarization, 1536-well; inhibition, % at 9.4 µM; hit rate 0.15% among 340,000; in the data active = inhibition above about 12%;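 note: human Keap1 Kelch domain with fluorescein labeled Nrf2 9mer peptide probe; 0% = neutral control wells and 100% = peptide positive control; higher means more block of Keap1 binding to Nrf2 peptide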
E coli Lon inh: inhibitors of E. coli Lon protease | P0A9M0 | purified E. coli Lon protease, fluorescence polarization | inhibition, % at 7.94 µM | hit rate 0.42% among 360,000; in the data active = inhibition above about 13%, passing the limit was not always enough;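 note: 0% = enzyme with probe and DMSO and 100% = no enzyme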
Target sequence (P0A9M0 whole entry, looked up): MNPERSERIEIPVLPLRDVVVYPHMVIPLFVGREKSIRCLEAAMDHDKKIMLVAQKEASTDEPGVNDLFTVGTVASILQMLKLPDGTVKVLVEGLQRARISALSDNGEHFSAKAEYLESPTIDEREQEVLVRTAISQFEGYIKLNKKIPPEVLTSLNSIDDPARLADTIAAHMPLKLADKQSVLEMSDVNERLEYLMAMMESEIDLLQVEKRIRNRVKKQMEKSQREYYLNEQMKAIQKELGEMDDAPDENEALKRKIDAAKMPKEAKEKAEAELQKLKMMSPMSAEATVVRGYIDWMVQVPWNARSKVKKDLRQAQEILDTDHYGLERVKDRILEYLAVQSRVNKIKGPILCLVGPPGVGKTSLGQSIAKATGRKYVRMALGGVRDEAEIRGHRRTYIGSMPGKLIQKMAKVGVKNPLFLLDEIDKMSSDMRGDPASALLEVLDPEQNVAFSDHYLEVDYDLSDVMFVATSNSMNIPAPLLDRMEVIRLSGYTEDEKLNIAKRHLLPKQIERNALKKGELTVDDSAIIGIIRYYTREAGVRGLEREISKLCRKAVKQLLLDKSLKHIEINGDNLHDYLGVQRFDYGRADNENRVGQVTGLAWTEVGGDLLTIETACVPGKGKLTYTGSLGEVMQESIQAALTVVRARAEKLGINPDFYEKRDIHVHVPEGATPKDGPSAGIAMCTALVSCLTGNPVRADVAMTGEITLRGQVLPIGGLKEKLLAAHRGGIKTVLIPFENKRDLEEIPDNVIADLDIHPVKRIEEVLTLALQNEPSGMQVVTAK
RTF Ca inh conf: cardiac RTF calcium sensitivity inhibition, confirmation; shares compounds with RTF Ca sens inh; reconstituted cardiac thin filaments, calcium sensitivity fluorescence; inhibition, % at 7.15 µM; hit rate 8% among 360; AID 504635; in the data active = inhibition above about 18%
Keap1 TSA: Keap1 (human) Kelch domain binding; hit rate 8% among 400; max delta Tm, degrees C; AID 651823; Keap1 Kelch thermal shift, delta Tm; active compounds read high; shares compounds with Keap1-Nrf2 PPI; in the data active = max delta Tm above about 0.48 degrees C
Sypro dye melt: dye artifact in Keap1 thermal shift counter-screen | delta Tm, degrees C (no concentration beside the values) | Sypro Orange dye-only thermal melt, no protein, delta Tm; top dose 26 µM | shares compounds with Keap1-Nrf2 PPI | AID 651858 | 140 tested, under 10 active;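 active = at highest dose tested, delta Tm positive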
eLon confirm: E. coli Lon inhibition confirmation | hit rate 31% among 1,400 | AID 602230 | purified E. coli Lon, fluorescence polarization | shares compounds with E coli Lon inh | inhibition, % at 7.94 µM; in the data active = inhibition above about 16%;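 note: 0% = enzyme with probe and DMSO and 100% = no enzyme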
* hit, by the source's call.

Screening COc1ccc(-n2c(CNCCc3ccc(C)cc3)nc3ccccc3c2=O)cc1 returned RTF Ca sens inh -3, C-LANA FP 18, RTF Ca sens act 1, Keap1-Nrf2 PPI 36*, E coli Lon inh -5, Keap1 TSA -0.19 and Sypro dye melt -28.
CCOC(=O)[C@]1(C#N)[C@@H]2C=CC(C(N)=O)=CN2[C@@H](C(N)=O)[C@@H]1c1ccc(F)cc1 was read as RTF Ca sens inh -14, C-LANA FP 0, RTF Ca sens act 15, EBV gp42 block 12, Keap1-Nrf2 PPI -4 and E coli Lon inh 6.
For CCOC(=O)c1c(NC(=O)c2c(N)n(CCCOC)c3nc4ccccc4nc23)sc2c1CCCC2 the results were RTF Ca sens inh -3, C-LANA FP 1, RTF Ca sens act 4, EBV gp42 block -22, Keap1-Nrf2 PPI 2 and E coli Lon inh -12.
Screening CCCCn1c(=O)c(C(=O)NCc2ccccc2OC)c(O)c2ccccc21 returned RTF Ca sens inh 0, C-LANA FP 0, RTF Ca sens act -8, Keap1-Nrf2 PPI -2, E coli Lon inh 66* and eLon confirm -1.
CN(C)P1(=O)N(C)CCN1C was read as E coli Lon inh 0.
`O=c1[nH]c(=O)n(Cc2ccco2)c(O)c1C=NCc1ccc2c(c1)OCO2` gave RTF Ca sens inh -8, C-LANA FP 0, RTF Ca sens act -4, EBV gp42 block -96, Keap1-Nrf2 PPI -3, E coli Lon inh 20* and eLon confirm 0.
Nc1ccc(Cl)c(Cl)c1 was read as RTF Ca sens inh -4, C-LANA FP -2, RTF Ca sens act -2, Keap1-Nrf2 PPI -2 and E coli Lon inh -14.
For CC1=C[C@@H]2c3cccc4[nH]cc(c34)C[C@H]2N(C)C1 the results were RTF Ca sens inh -40, C-LANA FP 17, RTF Ca sens act 36*, Keap1-Nrf2 PPI 14*, E coli Lon inh 116*, Keap1 TSA 0 and eLon confirm 67*.
`COCCNC(=O)Cn1cc(/C=C2\C(=O)NC(=O)N(c3cccc(C)c3C)C2=O)c2ccccc21` gave RTF Ca sens inh -10, C-LANA FP 53, RTF Ca sens act 3, Keap1-Nrf2 PPI 20*, E coli Lon inh -128, Keap1 TSA -0.22 and Sypro dye melt -30.
O=C(O)c1cccc2c1NC(C(=O)O)C1CC(Sc3ccccc3[N+](=O)[O-])C(Cl)C21 (centres undefined) was read as RTF Ca sens inh 56*, C-LANA FP 132*, RTF Ca sens act -37, EBV gp42 block 15, Keap1-Nrf2 PPI 31*, E coli Lon inh 15 and Keap1 TSA 1*.
For CC1=NCCc2c1[nH]c1cc(O)ccc21 the results were RTF Ca sens inh -432, C-LANA FP 168*, RTF Ca sens act 334*, Keap1-Nrf2 PPI 102*, E coli Lon inh active, Keap1 TSA -0.16, Sypro dye melt -36 and eLon confirm active.
For Cc1nn(Cc2ccccc2Cl)c(Cl)c1C(=O)O the results were RTF Ca sens inh -4, C-LANA FP -2, RTF Ca sens act -1, EBV gp42 block -17, Keap1-Nrf2 PPI -2, E coli Lon inh 15* and eLon confirm -43.
For COc1ccc(/C=C2/C(=O)NC(=O)N(c3ccccc3)C2=O)cc1CN1C(=O)c2ccccc2C1=O the results were RTF Ca sens inh 2, C-LANA FP 2, RTF Ca sens act 11, EBV gp42 block -4, Keap1-Nrf2 PPI -6 and E coli Lon inh -4.
`COc1ccc(-n2nnnc2C(c2ccccc2OC(F)(F)F)N2CCC3(CC2)C(=O)NCN3c2ccccc2)cc1` (centres undefined) gave E coli Lon inh 3.
O=Cc1c(C(=O)O)n(Cc2ccccc2Cl)c2ccccc12 was read as RTF Ca sens inh -3, C-LANA FP -1, RTF Ca sens act 5, EBV gp42 block -7, Keap1-Nrf2 PPI -5 and E coli Lon inh -1.
Screening CCCc1nc2ccccc2c(=O)n1-c1ccc(OC)cc1 returned RTF Ca sens inh -5, C-LANA FP 0, RTF Ca sens act 10, EBV gp42 block -19, Keap1-Nrf2 PPI 0 and E coli Lon inh 3.
For COC1=C(OC)[C@]23CCc4ccc(OC)c(OC)c4[C@]2(CCN3C)CC1=O the results were RTF Ca sens inh -4, C-LANA FP -2, RTF Ca sens act -5, Keap1-Nrf2 PPI -3 and E coli Lon inh -9.
`CCOC(=O)c1sc(/N=C/c2c(O)n(-c3ccccc3)c(=O)[nH]c2=O)c(C#N)c1C` gave RTF Ca sens inh 3, C-LANA FP -1, RTF Ca sens act 7, EBV gp42 block -48, Keap1-Nrf2 PPI -21 and E coli Lon inh -46.
For Cc1ccc(N=Cc2c(O)n(C)c(=O)n(C)c2=O)cc1 the results were RTF Ca sens inh -3, C-LANA FP 0, RTF Ca sens act 2, Keap1-Nrf2 PPI 2, E coli Lon inh 46* and eLon confirm -12.
CN1CCN(Cc2cc(C(C)(C)C)c(O)c(C(C)(C)C)c2)CC1 was read as RTF Ca sens inh 6, C-LANA FP 1, RTF Ca sens act -7, EBV gp42 block 1, Keap1-Nrf2 PPI -8, E coli Lon inh 25* and eLon confirm -9.
CC(C)COC(=O)c1ccccc1C(=O)OCC(C)C was read as RTF Ca sens inh -4, C-LANA FP 2, RTF Ca sens act 14, EBV gp42 block -21, Keap1-Nrf2 PPI -4 and E coli Lon inh -5.
Screening CCOC(=O)c1c(/N=C/c2c(O)n(-c3cccc(C)c3)c(=O)[nH]c2=O)sc2c1CCCC2 returned RTF Ca sens inh -2, C-LANA FP 9, RTF Ca sens act -3, EBV gp42 block -16, Keap1-Nrf2 PPI 72*, E coli Lon inh -19 and Keap1 TSA -0.08.
CCOC(=O)c1ccc(N2C(=O)CC(N3CC=C(c4ccc(F)cc4)CC3)C2=O)cc1 (centres undefined) was read as RTF Ca sens inh -1, C-LANA FP 1, RTF Ca sens act 4, EBV gp42 block -21, Keap1-Nrf2 PPI -1 and E coli Lon inh -17.
`CCn1cc(C=C2C(=O)NC(=O)NC2=O)c2ccccc21` gave RTF Ca sens inh -4, C-LANA FP 29, RTF Ca sens act 1, Keap1-Nrf2 PPI 21*, E coli Lon inh -25 and Keap1 TSA -0.08.
For FC(F)(F)c1ccc(-c2ccc3c(c2)CNCc2cnnn2-3)cc1 the results were E coli Lon inh -5.
For CN1C(=O)C(=Cc2ccc(N3CCCCCC3)cc2)C(=O)N(C)C1=O the results were RTF Ca sens inh -3, C-LANA FP 3, RTF Ca sens act -4, EBV gp42 block 84*, Keap1-Nrf2 PPI -1 and E coli Lon inh -2.

Screens (PubChem BioAssay)
